Assay type in all cases: functional
In assay [1] the target is Solute carrier family 2, facilitated glucose transporter member 1 (Homo sapiens) (UniProt P11166). In words: ST_JUDE_LEISH: Cytotoxicity at 2uM final concentration against transgenic Leishmania Mexicana promastigotes LmGLUT1 that are glucose transport deficient and complemented with the human glucose transporter GLUT1. Activity is measured by DNA content using SYBR green in vitro.

The target of assay [2] is Hexose transporter 1 (Plasmodium falciparum) (UniProt O97467). In words: ST_JUDE_LEISH: Cytotoxicity at 2uM final concentration against transgenic Leishmania Mexicana promastigotes LmPfHT that are glucose transport deficient and complemented with the Plasmodium falciparum hexose transporter. Activity is measured by DNA content using SYBR green in vitro.
Assay [3] has as its target Glucose transporter (Leishmania mexicana) (UniProt O61059). In words: ST_JUDE_LEISH: Cytotoxicity at 2uM final concentration against transgenic Leishmania Mexicana promastigotes LmGT2 that are glucose transport deficient and complemented with the L. Mexicana glucose transporter 2. Activity is measured by DNA content using SYBR green in vitro.

Sequence of Solute carrier family 2, facilitated glucose transporter member 1 (Homo sapiens) (P11166 whole entry): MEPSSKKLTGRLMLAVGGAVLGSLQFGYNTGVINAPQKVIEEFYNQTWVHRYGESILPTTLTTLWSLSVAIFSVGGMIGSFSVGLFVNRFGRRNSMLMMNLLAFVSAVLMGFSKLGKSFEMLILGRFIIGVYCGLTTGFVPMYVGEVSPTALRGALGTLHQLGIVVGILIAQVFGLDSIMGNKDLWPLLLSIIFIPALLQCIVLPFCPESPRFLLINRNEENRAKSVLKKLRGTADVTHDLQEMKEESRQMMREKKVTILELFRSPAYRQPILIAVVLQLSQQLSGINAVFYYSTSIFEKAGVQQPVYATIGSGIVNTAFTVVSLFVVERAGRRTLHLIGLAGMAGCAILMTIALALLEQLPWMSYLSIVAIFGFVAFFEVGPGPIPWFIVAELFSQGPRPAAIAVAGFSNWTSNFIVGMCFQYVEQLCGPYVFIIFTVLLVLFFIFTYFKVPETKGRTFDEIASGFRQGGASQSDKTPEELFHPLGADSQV

For `O=C(Nc1ccc(Cn2ncc(N3CCCNCC3)c(Cl)c2=O)cc1)Nc1ccc(SC(F)(F)F)cc1`, the inhibition was 3.57% in assay [1], 10.1% in assay [2] and -1.22% in assay [3].

Take `Nc1nc(N)c2c(Sc3ccc(F)cc3)cccc2n1`: the inhibition came out at 6.11% in assay [1], 6.64% in assay [2] and 7.67% in assay [3].

Turning to `CCCCC1(NC(=O)[C@@H](Nc2ccc(C#N)c3ccccc23)C2CCCCC2)CCCCC1`, the inhibition is -1.28% in assay [1], -0.56% in assay [2] and -0.93% in assay [3].

For the compound `NCCC(=O)Nc1ccc(-c2cnc3[nH]cc(-c4ccc(C(=O)O)cc4)c3c2)cn1`, the inhibition was determined as 1.05% in assay [1], 1.74% in assay [2] and 0.13% in assay [3].

`COc1ccc2[nH]ccc(=NN=Cc3ccc(N(C)C)cc3)c2c1`: the inhibition was found to be 2.69% in assay [1], 3.94% in assay [2] and 0.57% in assay [3].

On to `Cc1cc(N[C@@H](CC(C)C)C(=O)Nc2ccccc2)nc(Nc2ccccc2)n1`, for which the figures for the inhibition in assay [1], in assay [2] and in assay [3] were 1.17%, -0.52% and -0.1%, respectively.

As for `CS(=O)(=O)c1ccc(CCNCc2ccc(-c3ccc(CN(C(=O)c4ccco4)C4CCN(Cc5ccccc5)CC4)cc3)nc2)cc1`, the figures for the inhibition in assay [1], in assay [2] and in assay [3] were 1.33%, 0.67% and 4.41%, respectively.

Take `CC[C@H](C)CNC(=O)c1cncc(-c2cccc(CN(C)C3CCN(C)CC3)c2)c1`: the results for the inhibition in assay [1], in assay [2] and in assay [3] were 2.22%, 2.75% and 3.37%, respectively.

In the case of `CCc1c[nH]c2c(N3CCCCC3=O)cc(C(=O)N[C@@H](Cc3ccccc3)[C@H](O)CNCc3cccc(OC)c3)cc12`, the figures for the inhibition in assay [1], in assay [2] and in assay [3] were -0.8%, -2.31% and 0.87%, respectively.

In the case of `O=C(CCC1CCCC1)N(Cc1ccc(-c2ccc(CNCCc3ccccc3)cc2)cc1)C1CCCNC1` (stereo unspecified), the inhibition in assay [1] was -0.19%; in assay [2] it was 1.6%; in assay [3], 0.14%.

On to `COc1ccc2nccc(NCC3(O)CCN(CC(O)c4ccc5c(c4)NC(=O)CS5)CC3)c2n1` (stereo unspecified), for which the inhibition in assay [1] came to 3.39%; in assay [2] it was 2.49%; in assay [3], 2.58%.

As for `COc1ccc2nccc([C@@H](O)CN3CCC(NC(=O)Cc4ccc(Br)c5ccccc45)CC3)c2c1`, the figures for the inhibition in assay [1], in assay [2] and in assay [3] were 3.72%, 3.24% and 1.16%, respectively.

As usually defined, the inhibition is the drop in the measured response relative to a control, in per cent.

The record behind these values is ChEMBL document CHEMBL3433997, “St. Jude Leishmania screening dataset” (2016).
